# Screening data deposited in PubChem by several laboratories.
# The list is not random: actives were taken first. Their share in the collection is about 3.6%.
# Mtb FBA inh: inhibitors of M. tuberculosis fructose-bisphosphate aldolase | P9WQA3 | AID 588726 | inhibition, % at 1 µM | purified M. tuberculosis FBA, fluorescence read-out | 2.3% of 360,000 active
# Target sequence (P9WQA3 whole entry, looked up): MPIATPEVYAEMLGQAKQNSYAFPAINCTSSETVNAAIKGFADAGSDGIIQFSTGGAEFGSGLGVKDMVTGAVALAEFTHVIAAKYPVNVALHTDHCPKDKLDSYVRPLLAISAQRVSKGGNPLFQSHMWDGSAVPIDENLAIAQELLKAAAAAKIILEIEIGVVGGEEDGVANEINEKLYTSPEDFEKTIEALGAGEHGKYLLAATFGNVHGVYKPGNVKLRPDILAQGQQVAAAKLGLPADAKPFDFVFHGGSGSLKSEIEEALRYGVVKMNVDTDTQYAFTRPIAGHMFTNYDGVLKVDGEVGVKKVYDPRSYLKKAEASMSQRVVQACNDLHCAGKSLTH
# VHR inh abs: blocks human VHR1 dual specificity phosphatase | P51452 | recombinant VHR phosphatase, pNPP absorbance | inhibition, % at 13.3 µM | 0.52% of 290,000 active | AID 1654; in the data active = inhibition above about 50%
# Target sequence (P51452 whole entry, looked up): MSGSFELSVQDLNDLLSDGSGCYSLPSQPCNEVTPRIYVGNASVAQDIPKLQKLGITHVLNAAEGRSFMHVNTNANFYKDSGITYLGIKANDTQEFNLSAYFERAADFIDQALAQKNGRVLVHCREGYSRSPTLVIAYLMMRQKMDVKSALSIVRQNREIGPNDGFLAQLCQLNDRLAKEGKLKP
# Mtb hypoxia inh: reduces hypoxia-regulated biosensor signal in M. tuberculosis; M. tuberculosis hypoxia-regulated fluorescent reporter, fluorescence; fluorescence inhibition, % (test concentration not listed); 0.1% of 300,000 active; AID 1159583; in the data active = fluorescence inhibition mostly above about 23%, no sharp cut-off; inactive = mostly below about 17%
# GDH-TPI counter-1: counter-screen for M. tuberculosis FBA inhibitors: GDH-TPI coupled enzymes | GDH-TPI coupled enzyme counterscreen, NADH absorbance | inhibition, % at 4.8 µM | AID 588335 | 1.2% of 360,000 active; in the data active = inhibition above about 30%
# Mtb betalactam: beta-lactam sensitization of Mtb H37Rv. 0.27% of 330,000 active. M. tuberculosis H37Rv growth with meropenem, percent inhibition. inhibition, % at 25 µM; call rule not given here;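 also: growth measured after seven days incubation then overnight dye step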
# Mtb FBA confirm: Mtb FBA inhibition, confirmed; purified M. tuberculosis FBA, fluorescence read-out; inhibition, % at 1 µM; 78% of 5,600 active; shares compounds with Mtb FBA inh
# GDH-TPI counter-2: counter-screen for M. tuberculosis FBA inhibitors: GDH-TPI coupled enzyme inhibition; shares compounds with Mtb FBA inh; GDH-TPI coupled enzyme counterscreen, fluorescence; inhibition, % at 1 µM; 81% of 5,600 active; AID 652141; in the data active = inhibition above about 10%
# Numbers stand for hits; - = inactive; ? = inconclusive; . = not tested or not shown; + = active, no number; ! = a repeat was not active. Rule as the data show it, unless noted: active = inhibition above about 27%; inactive = the rest.
SMILES,Mtb FBA inh,VHR inh abs,Mtb hypoxia inh,GDH-TPI counter-1,Mtb betalactam,Mtb FBA confirm,GDH-TPI counter-2
O=C(O)C=CC(=O)c1ccc2c(c1)CCc1ccccc1-2,.,.,-,.,.,.,.
COc1ccc(CC(=O)NCC2CCCCC2)cc1OC,28,-,-,-,-,-,-
COc1c2ccoc2c(OCC(O)C(C)(C)O)c2oc(=O)ccc12 (stereo not given),.,.,-,.,.,.,.
C(=NNc1nc2ccccc2s1)c1ccco1,.,.,-,.,.,.,.
CNc1cc(-c2cc(OC)ccc2OC)ncn1,84,.,.,-,.,-,-
CC(C)(C)c1ccc(C(=O)Nc2nnc(SCC(=O)NCC3CCCO3)s2)cc1 (stereo not given),-,-,-,-,?,.,.
O=C1N=C2SCCN2C1=Cc1ccccc1Cl,.,.,-,.,.,.,.
CCNC(=O)COC(=O)c1ccc(-c2nc3ccccc3s2)s1,59,-,-,-,-,+,+
COc1ccc(CN(C(CO)CC(C)C)S(=O)(=O)N(Cc2ccccc2)C(CO)CC(C)C)cc1 (stereo not given),.,.,-,.,.,.,.
Cc1cc(=O)oc2c(C)c(OCC(=O)N3CCN(Cc4ccccc4)CC3)ccc12,27.1,-,-,-,-,146.9,99.7
C[C@H](O)[C@@H]1C(=O)N2CCc3c([nH]c4ccccc34)[C@@H]2C[C@@H]1N(C)C(=O)NC1CCCCC1,87.0,.,.,-,.,156.9,116.1
CCOC(=O)C1C2COc3ccc(OC)cc3C2N2C(=O)CN(CC3CCCO3)C(=O)[C@@]12C (stereo not given in full),.,.,-,.,.,.,.
CC(=O)Nc1ccc(S(=O)(=O)Nc2nc3ccccc3nc2N2CCc3ccccc3C2)cc1,-,-,-,-,-,.,.
Cn1cnnc1SCC(=O)N1N=C2/C(=C/c3ccco3)CCCC2C1c1ccco1 (stereo not given),-,-,-,-,-,.,.
COc1cc(C=Nn2c(C)nc3ccccc3c2=O)cc(OC)c1O,.,.,-,.,.,.,.
CCC(C)(C)n1nnnc1C(C(C)C)N(Cc1ccco1)Cc1cc2cc3c(cc2[nH]c1=O)OCO3 (stereo not given),29.3,-,-,-,-,51.9,44.0
CCN1CCN(C(=O)Nc2cccc3ccccc23)CC1,43.9,-,-,-,-,71.1,72.2
Cc1[nH]nc2c1C(c1ccc(F)cc1)C1=C(CC(C)(C)CC1=O)N2 (stereo not given),34,-,-,-,-,56,43
CCOC(=O)C1=CCC(c2cc(OC)c(OC)c(OC)c2)N(S(=O)(=O)c2ccc(C)cc2)C1C(=O)OCC (stereo not given),.,.,-,.,.,.,.
CCN(CC)CCC(=O)N1c2ccccc2CCc2ccc(NC(=O)OC)cc21,-,-,-,-,-,.,.
CC1=Nc2ccc(C)c3nc(C)cc(c23)N1c1ccc(C)cc1,30,.,.,-,-,60,38
COc1ccc(-c2cc(C(F)F)n3ncc(C(=O)N4CCc5ccccc5C4)c3n2)cc1,30,-,-,-,-,83,76
Cc1cc(Br)ccc1OCCOCCN1CCCC1,-,-,-,-,-,.,.
COC(=O)C1C[C@@]2(O)C(O)C(O)C(O)CC2N1Cc1ccc(Cl)cc1 (stereo not given in full),.,.,-,.,.,.,.
COc1ccc(-c2ccnc3cc(C(=O)O)nn23)cc1,35.9,-,-,-,-,-,-
SMILES,Mtb FBA inh,VHR inh abs,Mtb hypoxia inh,GDH-TPI counter-1,Mtb betalactam,Mtb FBA confirm,GDH-TPI counter-2
Cc1c(OCC(=O)N2CCC(C(N)=O)CC2)ccc2c1oc(=O)c1ccccc12,27.8,-,.,-,-,130.5,101.2
CCOc1cc(C2Nc3ccccc3C(=O)N2c2ccccc2)ccc1O (stereo not given),-,-,-,-,-,.,.
COc1ccc(C=NNC(=O)CCOc2ccccc2C)cc1OC,.,.,-,.,.,.,.
COc1ccc(-c2cc(C3C4C=CCC[C@@]4(C)C(=O)N3Cc3ccccc3)ccc2F)cc1OC (stereo not given in full),.,.,-,.,.,.,.
CN(CCC#N)C(=O)COC(=O)c1cc(Cl)cc(Cl)c1N,93,-,-,-,-,-,-
O=C(c1cnccn1)N(c1ccccc1)C1(C(=O)NC2CCCCC2)CCCCC1,30,-,-,-,-,29,18
Cc1cc(N2CCN(C)CC2)nc2ccc(NC(=S)N3CCN(c4ccc(Cl)cc4)CC3)cc12,27,-,-,-,-,135,128
COc1cc(OC)c(C=NNC(=O)c2ccc(NC(C)=O)cc2)cc1Br,.,.,-,.,.,.,.
Cc1[nH]nc2c1C(c1cccc(O)c1)C1=C(CC(C)(C)CC1=O)N2 (stereo not given),33,-,-,-,-,-,14
O=C(Nc1ccccn1)c1ccc(Br)c(S(=O)(=O)N2CCCCC2)c1,51.3,-,-,-,-,+,+
NC(=O)COC(=O)c1cc(Cl)cc(Cl)c1N,89,-,-,-,-,+,+
CCc1cc(=O)oc2cc(C)cc(OCC(=O)C(C)(C)C)c12,65.3,-,-,-,-,126.2,105.5
CC1OC2(C)OC(=N)C1(C#N)C(C#N)(C#N)C2c1ccccc1 (stereo not given),53.5,-,-,-,-,62.5,49.6
Cn1nc(-c2ccc(Cl)cc2)c2cc(C(=O)NCCCN3CCOCC3)sc21,29,-,.,-,-,67,56
O=C(CN1C(=O)NC2NC(=O)NC21)NN=Cc1ccccc1O (stereo not given),.,.,-,.,.,.,.
C=C(C)CN(CC)C(=O)CN1C(=O)NC2(CCCc3ccccc32)C1=O (stereo not given),63,-,-,-,-,101,85
CCOC(=O)C1CCN(C(=O)Cn2cnc3sc(C)c(S(=O)(=O)N4CCC(C)CC4)c3c2=O)CC1,78,-,-,-,-,186,143
Cc1ccc(CNC(=O)c2ccccc2NS(C)(=O)=O)cc1,37.8,-,.,-,-,+,+
COC(=O)CC1c2ccccc2S(=O)(=O)N1C(C)C (stereo not given),.,.,-,.,.,.,.
CCc1ccccc1NC(=O)N1CCc2ccccc2C1,-,-,-,-,-,.,.
S=c1[nH]nc(C2CCCCC2)n1N=Cc1ccc(Br)cc1,.,.,-,.,.,.,.
O=C(N/N=C/c1c(O)n(CCc2ccc(F)cc2)c(=O)[nH]c1=O)c1ccccc1,-,-,-,-,-,.,.
COc1cccc(C=NNC(=O)c2cccc([N+](=O)[O-])c2)c1OS(=O)(=O)c1ccccc1,.,.,-,.,.,.,.
FC(F)(F)c1ccc(Cl)c(NC(=S)NN=Cc2ccccc2C(F)(F)F)c1,.,.,-,.,.,.,.
CCOC(=O)N1CCN(c2ncnc3c2[nH]c2ccc(F)cc23)CC1,-,-,-,-,-,.,.
SMILES,Mtb FBA inh,VHR inh abs,Mtb hypoxia inh,GDH-TPI counter-1,Mtb betalactam,Mtb FBA confirm,GDH-TPI counter-2
CCN(CC)S(=O)(=O)c1ccc(-c2cn3cc(Cl)ccc3n2)cc1,31,-,.,-,-,.,+
NC(=O)C1CCCN(C(=O)Nc2cccc3ccccc23)C1 (stereo not given),40.4,-,.,-,-,60.1,45.9
COCCNC(=S)NN=C(C)c1cccc(C(F)(F)F)c1,.,.,-,.,.,.,.
O=C(O)c1ccc(-c2nc(-c3ccccc3)c(-c3cccs3)[nH]2)cc1,47.2,-,-,-,-,74.9,54.5
CCCc1nc2oc(C(=O)OCC)c(N)c2c2c1COC(C)(C)C2,59,-,-,-,-,92,89
COc1cccc(Oc2ccc(OC)cc2C(=O)O)c1,-,-,-,-,-,.,.
